The results in this text go back to paper PMC5700166.

Holding throughout (assay): protein-binding microarray (PBM); PBM: ~300 nM protein, 6 mM HEPES pH 7.8, 80 mM KCl, 0.5 mM EDTA, 0.5 mM EGTA, 6% glycerol, 35 ng/ul poly-dIdC, 1% milk, 1 h, room temperature; Ap Aiptasia and Nv Nematostella (sea anemones) / Co Capsaspora / Aq Amphimedon (sponge) / Dm Drosophila / Hu human; RHD is the Rel homology domain; high values mean tight binding
Common to all, as to conditions: dsDNA, one strand shown

The target in one experiment is T1, GST-Ap-NF-kB RHD (Exaiptasia pallida (Aiptasia), UniProt A0A913YAJ5 2-422).
T1 sequence: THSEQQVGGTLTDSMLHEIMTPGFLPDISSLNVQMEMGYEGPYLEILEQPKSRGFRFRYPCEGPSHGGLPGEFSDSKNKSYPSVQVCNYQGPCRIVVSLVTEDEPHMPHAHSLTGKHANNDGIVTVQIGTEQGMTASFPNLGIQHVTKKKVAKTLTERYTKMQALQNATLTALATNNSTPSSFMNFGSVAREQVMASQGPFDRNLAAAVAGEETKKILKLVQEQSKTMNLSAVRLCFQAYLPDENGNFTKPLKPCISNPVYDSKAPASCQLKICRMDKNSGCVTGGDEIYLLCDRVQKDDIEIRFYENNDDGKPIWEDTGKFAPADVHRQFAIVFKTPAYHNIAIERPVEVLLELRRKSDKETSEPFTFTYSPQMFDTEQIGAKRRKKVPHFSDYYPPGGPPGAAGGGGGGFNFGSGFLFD

Experiment [1] addresses T2, GST-Nv-NF-kB (Cys allele) (Nematostella vectensis, UniProt E5G601 2-411).
T2 sequence: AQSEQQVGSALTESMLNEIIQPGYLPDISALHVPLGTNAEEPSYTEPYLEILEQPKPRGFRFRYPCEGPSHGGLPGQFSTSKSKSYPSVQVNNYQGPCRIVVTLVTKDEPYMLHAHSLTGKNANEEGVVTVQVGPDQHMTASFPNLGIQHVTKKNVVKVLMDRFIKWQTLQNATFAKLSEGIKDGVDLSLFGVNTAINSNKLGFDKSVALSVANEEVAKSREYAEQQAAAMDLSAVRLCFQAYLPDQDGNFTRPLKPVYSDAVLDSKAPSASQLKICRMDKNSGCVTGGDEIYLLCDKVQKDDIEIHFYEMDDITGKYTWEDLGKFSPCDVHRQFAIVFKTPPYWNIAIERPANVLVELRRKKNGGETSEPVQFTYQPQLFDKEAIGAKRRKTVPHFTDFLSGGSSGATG

For experiment [2], the target named is T3, GST-Nv-NF-kB (Ser allele) (Nematostella vectensis, UniProt A7UNT2 2-411).
T3 sequence: T2 sequence with Q21R, C66S, S207N, E215Q, V217A, E225K, A268E, D399E

In the next experiment the target is T4, GST-Co-NF-kB (Capsaspora owczarzaki, UniProt F1ARL5 200-546).
T4 sequence: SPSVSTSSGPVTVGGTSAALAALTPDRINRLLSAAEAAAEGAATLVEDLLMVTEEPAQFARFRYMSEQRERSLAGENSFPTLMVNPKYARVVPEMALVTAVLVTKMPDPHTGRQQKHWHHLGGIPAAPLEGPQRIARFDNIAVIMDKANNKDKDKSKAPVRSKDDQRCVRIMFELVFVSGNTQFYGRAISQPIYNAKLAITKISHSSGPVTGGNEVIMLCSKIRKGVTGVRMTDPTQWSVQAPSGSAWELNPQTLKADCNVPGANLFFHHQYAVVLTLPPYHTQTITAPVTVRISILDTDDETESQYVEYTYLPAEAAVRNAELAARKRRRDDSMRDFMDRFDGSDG

In a further experiment the target is T5, GST-Dm-Relish (Drosophila melanogaster, UniProt Q94527 99-473).
T5 sequence: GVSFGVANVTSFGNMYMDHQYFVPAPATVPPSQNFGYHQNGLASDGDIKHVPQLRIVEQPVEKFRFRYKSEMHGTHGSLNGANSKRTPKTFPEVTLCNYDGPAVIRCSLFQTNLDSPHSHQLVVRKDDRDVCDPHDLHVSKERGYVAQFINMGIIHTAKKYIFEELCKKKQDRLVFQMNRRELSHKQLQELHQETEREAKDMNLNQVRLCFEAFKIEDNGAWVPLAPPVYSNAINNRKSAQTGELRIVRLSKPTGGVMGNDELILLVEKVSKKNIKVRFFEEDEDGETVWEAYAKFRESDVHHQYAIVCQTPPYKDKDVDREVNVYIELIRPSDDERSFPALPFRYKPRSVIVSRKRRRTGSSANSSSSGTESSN

A further experiment concerns the target T6, GST-Aq-NF-kB (Amphimedon queenslandica, UniProt A9Y5G7 2-389).
T6 sequence: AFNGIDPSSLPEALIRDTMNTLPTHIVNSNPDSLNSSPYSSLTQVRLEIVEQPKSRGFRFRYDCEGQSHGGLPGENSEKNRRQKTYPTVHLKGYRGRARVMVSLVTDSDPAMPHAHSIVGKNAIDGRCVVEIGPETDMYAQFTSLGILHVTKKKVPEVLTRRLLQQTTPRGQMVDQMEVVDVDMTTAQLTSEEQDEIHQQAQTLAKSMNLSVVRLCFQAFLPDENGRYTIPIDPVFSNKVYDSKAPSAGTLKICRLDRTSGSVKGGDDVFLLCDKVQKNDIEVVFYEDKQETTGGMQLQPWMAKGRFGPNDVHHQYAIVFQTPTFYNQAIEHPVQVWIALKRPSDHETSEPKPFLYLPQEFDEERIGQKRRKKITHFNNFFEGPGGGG

The next experiment concerns the target GST-Hu-p50 (Homo sapiens, UniProt P19838 7-356).

Changes are numbered by the printed parent chain.

Sequence of GST-Hu-p50 (P19838 7-356): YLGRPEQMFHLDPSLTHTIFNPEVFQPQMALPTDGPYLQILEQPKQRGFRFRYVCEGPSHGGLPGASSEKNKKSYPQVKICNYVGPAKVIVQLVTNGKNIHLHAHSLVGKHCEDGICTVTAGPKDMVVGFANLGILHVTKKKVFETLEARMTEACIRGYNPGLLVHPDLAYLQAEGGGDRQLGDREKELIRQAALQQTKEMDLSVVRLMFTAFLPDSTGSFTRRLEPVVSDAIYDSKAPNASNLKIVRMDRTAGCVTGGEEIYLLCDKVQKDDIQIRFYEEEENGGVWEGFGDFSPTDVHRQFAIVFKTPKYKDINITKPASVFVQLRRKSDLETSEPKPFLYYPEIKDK

Turning to “CCGATTAACATCAGGGGAGTCCATGATGTTAATCGGGTCTTGATTCGCTTGACGCTGCTG”, the binding signal in the experiment with GST-Ap-NF-kB RHD stood at 6.16 z-score; in experiment [1] it was 3.64 z-score; in experiment [2], 4.15 z-score; with GST-Co-NF-kB, 3.05 z-score; with GST-Dm-Relish, 6.79 z-score; with GST-Aq-NF-kB, 4.34 z-score. In addition, in the experiment with GST-Hu-p50, the binding signal came to 3.32 z-score.
Take “CCGATTAACATCAGGGGAAACAATGATGTTAATCGGGTCTTGATTCGCTTGACGCTGCTG”: the binding signal in the experiment with GST-Ap-NF-kB RHD was found to be 5.65 z-score; in experiment [1] it was 7.25 z-score; in experiment [2] it was 9.76 z-score; with GST-Co-NF-kB it was 8.67 z-score; in the experiment with GST-Dm-Relish it was 3.09 z-score; with GST-Aq-NF-kB it was 4.59 z-score. The sequence further registered a binding signal in the experiment with GST-Hu-p50 of 5.36 z-score.
As for “CCGATTAACATCAGGGGATGTGCTGATGTTAATCGGGTCTTGATTCGCTTGACGCTGCTG”, the binding signal was found to be 3.15 z-score in the experiment with GST-Ap-NF-kB RHD; 3.45 z-score in experiment [1]; 5.32 z-score in experiment [2]; 1.81 z-score with GST-Co-NF-kB; 1.41 z-score with GST-Dm-Relish; 2.79 z-score with GST-Aq-NF-kB. Besides, in the experiment with GST-Hu-p50, the binding signal was 3.33 z-score.
For the sequence “CCGATTAACATCAAGGGGGGGCGTGATGTTAATCGGGTCTTGATTCGCTTGACGCTGCTG”, the binding signal with GST-Ap-NF-kB RHD was 4.19 z-score; in experiment [1] it was 4.66 z-score; in experiment [2], 4.86 z-score; with GST-Co-NF-kB it was 3.83 z-score; in the experiment with GST-Dm-Relish, 3.7 z-score; with GST-Aq-NF-kB it was 4.52 z-score. Besides, the binding signal with GST-Hu-p50 was found to be 4.17 z-score.
“CCGATTAACATCAGGGAATCTTATGATGTTAATCGGGTCTTGATTCGCTTGACGCTGCTG”: the binding signal with GST-Ap-NF-kB RHD turned out to be 3.7 z-score; in experiment [1], 4.66 z-score; in experiment [2] it was 4.86 z-score; with GST-Co-NF-kB, 3.74 z-score; with GST-Dm-Relish it was 2.95 z-score; in the experiment with GST-Aq-NF-kB, 5.5 z-score. In addition, the binding signal with GST-Hu-p50 came to 4.29 z-score.
Consider “CCGATTAACATCAAAAAAGTCCCTGATGTTAATCGGGTCTTGATTCGCTTGACGCTGCTG”, for which the binding signal in the experiment with GST-Ap-NF-kB RHD was determined as 8.8 z-score; in experiment [1], 11.6 z-score; in experiment [2] it was 11.5 z-score; with GST-Co-NF-kB it was 2.41 z-score; with GST-Dm-Relish, 9.77 z-score; in the experiment with GST-Aq-NF-kB, 8.92 z-score. In addition, the binding signal in the experiment with GST-Hu-p50 came to 7.77 z-score.
As for “CCGATTAACATCAATTTCCCCCATGATGTTAATCGGGTCTTGATTCGCTTGACGCTGCTG”, the binding signal was found to be 7.52 z-score with GST-Ap-NF-kB RHD; 7.6 z-score in experiment [1]; 8.86 z-score in experiment [2]; 10.7 z-score with GST-Co-NF-kB; 4.97 z-score with GST-Dm-Relish; 6.34 z-score with GST-Aq-NF-kB. This sequence had a binding signal in the experiment with GST-Hu-p50 of 6.86 z-score.
For the sequence “CCGATTAACATCAACGAATTCCCTGATGTTAATCGGGTCTTGATTCGCTTGACGCTGCTG”, the binding signal with GST-Ap-NF-kB RHD stood at 2.81 z-score; in experiment [1], 4.07 z-score; in experiment [2], 4.93 z-score; with GST-Co-NF-kB, 2.64 z-score; with GST-Dm-Relish it was 2.28 z-score; in the experiment with GST-Aq-NF-kB it was 3.08 z-score. In the experiment with GST-Hu-p50, this sequence showed a binding signal of 3.08 z-score.
“CCGATTAACATCACAAATTCCCCTGATGTTAATCGGGTCTTGATTCGCTTGACGCTGCTG”: the binding signal in the experiment with GST-Ap-NF-kB RHD was 9.44 z-score; in experiment [1], 10.9 z-score; in experiment [2], 12.6 z-score; in the experiment with GST-Co-NF-kB it was 8.68 z-score; with GST-Dm-Relish, 8.67 z-score; with GST-Aq-NF-kB, 8.11 z-score. For the same sequence, the binding signal in the experiment with GST-Hu-p50 was found to be 7.34 z-score.
On to “CCGATTAACATCAGGGAGGGAAATGATGTTAATCGGGTCTTGATTCGCTTGACGCTGCTG”, for which the binding signal with GST-Ap-NF-kB RHD turned out to be 2.6 z-score; in experiment [1], 4.76 z-score; in experiment [2], 3.78 z-score; in the experiment with GST-Co-NF-kB it was 3.79 z-score; in the experiment with GST-Dm-Relish, 1.23 z-score; in the experiment with GST-Aq-NF-kB it was 3.72 z-score. Further, the binding signal in the experiment with GST-Hu-p50 came out at 2.8 z-score.
Consider “CCGATTAACATCAGCATTCCCCCTGATGTTAATCGGGTCTTGATTCGCTTGACGCTGCTG”, for which the binding signal with GST-Ap-NF-kB RHD was determined as 7.2 z-score; in experiment [1], 7.59 z-score; in experiment [2], 7.61 z-score; in the experiment with GST-Co-NF-kB, 6.59 z-score; with GST-Dm-Relish it was 4.53 z-score; with GST-Aq-NF-kB, 5.57 z-score. In the experiment with GST-Hu-p50, this sequence returned a binding signal of 6.18 z-score.
Turning to “CCGATTAACATCAGATAATCCCCTGATGTTAATCGGGTCTTGATTCGCTTGACGCTGCTG”, the binding signal amounted to 8.1 z-score in the experiment with GST-Ap-NF-kB RHD; 8.93 z-score in experiment [1]; 9.43 z-score in experiment [2]; 4.09 z-score with GST-Co-NF-kB; 6.59 z-score in the experiment with GST-Dm-Relish; 7.45 z-score in the experiment with GST-Aq-NF-kB. The same sequence gave a binding signal in the experiment with GST-Hu-p50 of 6.48 z-score.
